Screening data deposited in PubChem by several laboratories.
LMP1 NFkB inh – reduces LMP1-driven NF-kappaB luciferase signal | 0.69% of 350,000 active | LMP1-induced NF-kappaB luciferase reporter cells, luminescence | inhibition, % at 12.5 µM | AID 504558; in the data active = inhibition above about 41%;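 also: 0% = neutral control wells and 100% = reference inhibitor control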
SRC3 inh – inhibitors of human steroid receptor coactivator 3 (SRC3); AID 588352; HEK293 GAL4-SRC3 luciferase reporter, luminescence; inhibition, % at 3.6 µM; 0.17% of 360,000 active;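 active = inhibition above a per-campaign cutoff, the mean of all compounds plus 3 SD, cut at about 60% in these data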;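 also: 0% = DMSO-treated cells and 100% = gossypol-treated cells at 36 µM; higher means less SRC3-driven luciferase light from the GAL4 reporter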
NCOA1 inh – inhibits human SRC1 coactivator; Q15788; HEK293 GAL4-SRC1 luciferase reporter, luminescence; inhibition, % at 3.6 µM; 0.12% of 360,000 active; AID 588354;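 active = inhibition above the campaign mean plus 3 SD, with each screening campaign given its own cutoff, cut at about 60% in these data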;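 also: 0% = DMSO treated cells and 100% = gossypol at 36 µM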
SRC2 inh – inhibits human steroid receptor coactivator 2. 0.17% of 370,000 active. inhibition, % at 9 µM. HEK293 GAL4-SRC2 luciferase reporter, luminescence. AID 651957;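 active = inhibition above the mean inhibition of all tested compounds plus 3 SD, set per campaign, cut at about 52% in these data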;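 also: 0% = DMSO treated cells and 100% = cells given Gossypol at 36 µM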
LRH-1 inv ag – NR5A2 inverse agonism in reporter assay; AID 602396; inhibition, % at 3.6 µM; O00482; 0.13% of 360,000 active; HEK293T StAR-luciferase reporter, LRH-1 transfected, 24 h;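 active = inhibition above the mean inhibition of all tested compounds plus 3 SD, cut at about 73% in these data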;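 also: 0% = DMSO wells and 100% = reporter-only cells lacking LRH-1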
An asterisk follows results filed as active; . = no result shown. An excerpt weighted towards active compounds, which were near 0.78% of everything screened.

SMILES	LMP1 NFkB inh	SRC3 inh	NCOA1 inh	SRC2 inh	LRH-1 inv ag
CCC(C)N1C(=O)CCC1C(=O)N1CCN(c2ccc(F)cc2)CC1 (configuration not stated)	64*	11	2	-3	-12
CCOc1ccc(OCc2cccc(C(=O)N3CCCCCC3)c2)cc1	53*	-128	-122	-48	-279
COCCn1c(C)cc(C(=O)CSc2nnnn2C2CCCC2)c1C	70*	34	43	39	24
O=C(CSc1nnc(COc2ccc(Cl)cc2)n1Cc1ccco1)Nc1ccc(OCc2ccccc2)cc1	.	.	.	-1	.
Cc1cc(F)ccc1C(=O)N1CCC(Oc2cccnc2)CC1	.	.	.	0	.
COc1ccc2c(c1)c(C(C)=O)c(C)n2-c1ccc(C(C)=O)cc1	10	24	22	13	-10
Cc1ccc(-c2nnc(SCC(=O)NNC(=S)Nc3ccccc3)n2C2CCCCC2)cc1	.	.	.	-21	.
c1cc(-c2cnc3cccnn23)c2cccnc2c1	.	58	63*	66*	25
CNC(=S)Nc1ccc2nc(C)c(C)nc2c1	50*	-14	-21	4	-9
Clc1ccccc1/C=C/c1nc(-c2ccccn2)no1	73*	21	-1	38	-50
COc1cccc(-c2nnc(SCc3cc(C)ccc3C)n2Cc2ccco2)c1	.	.	.	18	.
CN1C(=O)N(C)c2ccc(Br)c3cccc1c23	1	-19	-1	-19	-6
O=C(NCCOc1ccccc1)c1ccccc1Cl	-23	-86	-80	-49	-94
N[C@H](C(=O)N1CCC[C@@H]1C(=O)N1CCC2CCN(S(=O)(=O)c3ccccc3)CC21)c1ccccc1 (some centres not stated)	.	.	.	-6	.
CCCCNC(=O)C1CCCN1C(=O)NCc1ccccc1OC (configuration not stated)	.	.	.	-22	.
COC(=O)[C@]12C[C@H](CC(=O)NCCc3ccccc3OC)C(=O)N(Cc3cccc4ccccc34)C1=C[C@H](C(C)C)O[C@@H]2C1CC1	.	.	.	30	.
CC[C@@H]1CCC[C@@H](O)[C@@H](C)C(=O)O[C@H](C)[C@@H](C)C/C=C(C)/C(OC)=C\C(=O)N(C)C([C@@H](C)CC)C(=O)N(C)[C@@H](C(C)C)C(=O)N(C)[C@@H](COC)C(=O)N2CCC[C@H]2C(=O)N(C)[C@@H](C(C)C)C(=O)N2CCC[C@H]2C(=O)O1 (some centres not stated)	.	84*	78*	-7	98*
CN1CC=C(c2ccccc2)N(c2ccccc2)C1=O	.	.	.	-18	.
COC(=O)c1cc(S(=O)(=O)N2CCOCC2)c(Cl)cc1N1CCOCC1	3	-22	-16	-17	8
O=C1c2ccccc2C(=O)c2[nH]c(=O)[nH]c21	89*	10	24	-7	-5
C[C@H]1CN(c2ccc(N3CCNC[C@@H]3C)cc2C#N)CCN1Cc1ccccc1	.	.	.	-5	.
Cc1cccc(-c2noc(-c3ccc4c(c3)OCO4)n2)c1	-39	-65	-122	-71	-102
Cn1cccc1C(=O)OCC(=O)Nc1ccc2c(c1)OCO2	44*	-4	5	-13	-9
O=C(CN1C(=O)C(c2ccccc2)Oc2cccnc21)NCc1ccccc1F (configuration not stated)	57*	3	-2	1	-1
O=C(CSc1nnc(-c2ccc(Br)cc2)o1)Nc1cccc(C(=O)O)c1	75*	-65	-90	-34	-124
SMILES	LMP1 NFkB inh	SRC3 inh	NCOA1 inh	SRC2 inh	LRH-1 inv ag
CCCn1nc([N+](=O)[O-])c(C(C#N)c2nc3ccccc3o2)c(Cl)c1=O (configuration not stated)	3	16	1	13	5
CC(NC(=O)CCc1nnc(-c2ccc(-c3ccccc3)cc2)o1)c1nccs1 (configuration not stated)	10	-10	-20	67*	-47
CCC(CO)Nc1cccc2c1S(=O)(=O)N(Cc1cn(Cc3cccc(F)c3)nn1)Cc1ccccc1O2 (configuration not stated)	.	.	.	21	.
CCN(CC)C(=O)CC[C@@H]1CC[C@]2(CCCN(C(=O)C(C)(C)C)C2)O1	.	.	.	6	.
NC(=O)c1sc2nc3c(c(-c4cccs4)c2c1N)CCCCC3	72*	67*	69*	46	14
CC(C)Nc1ncnc2ccc(Br)cc12	37	62*	66*	46	47
Cc1nn(C)c(C)c1/C=N/NC(=O)C(C)(C)Oc1ccc(Cl)cc1	-3	18	12	.	4
COc1ccc(S(=O)(=O)NNC(=O)C2Cc3c(ccc4ccccc34)O2)cc1 (configuration not stated)	44*	23	21	11	8
CCOc1ccc(NC(=O)Nc2cccc(C(=O)O)c2)cc1	81*	-63	-92	-38	-221
CCCC(=O)C1=C(O)C(C(=O)OC)C(C)(C)CC1=Nc1ccncc1 (configuration not stated)	77*	-12	-6	13	-5
Cc1nn(C(C)(C)C)c(C)c1/C=N/OC(=O)Nc1ccc(Cl)cc1	74*	93*	93*	91*	94*
COc1ccc(NC(=O)/C(Cl)=C(/Cl)S(=O)Cc2ccccc2)cn1 (configuration not stated)	83*	26	-58	84*	69
Cc1ccc2nc(NC(=S)NC(=O)c3ccco3)sc2c1	-16	-60	-101	-38	-78
O=C(c1ccccc1)N1CCN(c2ccc(Cl)cc2)CC1	0	16	-3	-1	-4
COc1cccc(-c2nc(-c3ccccc3)no2)c1	-45	-132	-117	-59	-84
O=C(CCn1nnc(-c2cccs2)n1)N1CCCC1	.	.	.	1	.
COc1ccc(-c2csc3ncnc(NCCCO)c23)cc1	52*	59	67*	20	24
O=C(N[C@@H](Cc1ccccc1)C(=O)CCl)OCc1ccccc1	56*	43	-5	43	38
Oc1ccc(N=Nc2ccc3c(c2)OCCO3)c2cccnc12	60*	59	37	52*	4
CCN(CC)c1ccc(NC(=O)c2cc3c(C)nn(-c4ccccc4)c3s2)cc1	.	.	.	-12	.
Cc1[nH]nc2c1C(c1ccccc1)N(Cc1ccccc1)C2=O (configuration not stated)	.	.	.	-25	.
CC(=O)N1CCN(C(=O)CSc2nc3cccnc3n2C)CC1	.	.	.	-9	.
O=C(CCc1nnc(-c2ccc(-c3ccccc3)cc2)o1)NCCc1ccccn1	25	-9	-29	59*	-21
COc1ccc(Cn2cc(COC(=O)N3CCOCC3)nn2)cc1	.	.	.	-10	.
Cn1cccc1C(=O)OCC(=O)Nc1ccc2c(c1)CCC2	-19	-59	-90	-11	-50
COc1ccc2sc(N(CCCN(C)C)C(=O)c3nc4ccccc4s3)nc2c1	-8	-36	-29	-19	-10
CCC/C(=C1/c2ccccc2C(=O)N1c1ccccc1)c1ccc(C=O)o1	.	.	.	10	.
CCn1c2ccccc2c2cc(/C=N/O)ccc21	21	30	9	27	6
CCc1ccccc1-n1ncc(C(=O)Nc2ccc(OC)cc2)c1C	79*	-124	-113	-61	-129
